{"source": "PubChem BioAssay (NCATS)", "note": "Results filed as inconclusive are left out. Activity calls are given as the source filed them. Calls come from the whole dose curve; as a rule, active = well fitted inhibition curve with a large enough effect; inconclusive = small, poorly fitted or top-dose-only effect; inactive = no such curve, though single readings can be large or run the other way. % is set by controls: 0 for no effect and ±100 for the full control effect; potency is the fitted concentration of half-maximal effect.", "data": [{"biological_target": "Cytochrome P450 2C9 (Homo sapiens) (UniProt P11712)", "sequence (P11712 whole entry, looked up)": "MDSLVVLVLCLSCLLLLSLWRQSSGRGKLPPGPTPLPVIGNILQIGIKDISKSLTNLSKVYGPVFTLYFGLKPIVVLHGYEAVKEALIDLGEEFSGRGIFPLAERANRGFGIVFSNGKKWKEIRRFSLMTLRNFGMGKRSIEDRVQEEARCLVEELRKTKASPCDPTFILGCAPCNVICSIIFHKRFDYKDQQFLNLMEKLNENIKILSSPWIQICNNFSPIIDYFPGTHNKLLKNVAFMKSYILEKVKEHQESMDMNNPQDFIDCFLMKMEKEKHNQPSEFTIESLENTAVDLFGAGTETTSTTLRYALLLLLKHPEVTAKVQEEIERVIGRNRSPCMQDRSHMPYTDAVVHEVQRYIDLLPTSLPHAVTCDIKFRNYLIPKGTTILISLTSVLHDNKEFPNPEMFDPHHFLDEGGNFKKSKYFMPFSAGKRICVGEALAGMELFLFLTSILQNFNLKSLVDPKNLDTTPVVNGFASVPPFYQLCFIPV", "assay": "qHTS Assay for Inhibitors and Substrates of Cytochrome P450 2C9 (AID 883); note: nearly all actives have a fitted effect of over 60% in size", "settings": "recombinant CYP2C9, luciferin-H luminescence, 60 min; series mostly up to 11.4 µM; activity change, negative = inhibition: at the top concentration", "procedure,_shortened": "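Signal: luciferase luminescence reporting luciferin produced by CYP2C9. Conditions: 10nM enzyme, Luciferin-H 100uM at KM, 25mM KPO4, 37C, 60 min NADPH-driven reaction. Reference: 57uM sulphaphenazole as 100% inhibition.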", "values": [{"smiles": "N#C[C@H](c1ccccc1)N1CCCN([C@@H](C#N)c2ccccc2)C1c1ccccc1O", "note": "(stereo partly drawn)", "Potency": "3.16 µM (active)"}, {"smiles": "O=C1CNCCCN2CCN(CCCNCC(=O)Nc3ccc(cc3)S(=O)(=O)c3ccc(cc3)NC(=O)CNCCCN3CCN(CCCNCC(=O)Nc4ccc(cc4)S(=O)(=O)c4ccc(cc4)N1)CC3)CC2", "activity change, negative = inhibition": "-16.9% (inactive)"}, {"smiles": "Nc1ncnc2nc[nH]c12.Nc1ncnc2nc[nH]c12.[Cl][Pt]([Cl])([Cl])[Cl]", "activity change, negative = inhibition": "-14.1% (inactive)"}, {"smiles": "O=S(=O)(O)c1cc(O)c2c(N=Cc3ccccc3O)cc(S(=O)(=O)O)cc2c1", "Potency": "3.16 µM (active)"}, {"smiles": "BrC(c1cccc2ccccc12)c1cccc2ccccc12", "Potency": "3.16 µM (active)"}, {"smiles": "CCCCSCc1nc2nc(Cl)c(Cl)nc2[nH]1", "Potency": "0.501 µM (active)"}, {"smiles": "O=C(O)c1ccc(SSc2ccc(C(=O)O)cn2)nc1", "Potency": "1.58 µM (active)"}, {"smiles": "Nc1[nH]c(=S)[nH]c(=O)c1N=Nc1c(Br)cc(S(N)(=O)=O)cc1Br", "activity change, negative = inhibition": "276% (inactive)"}]}]}
